From PubChem BioAssay (Tox21) come the findings set out here.

A number with no mark means an inactive call. Records with an inconclusive call do not appear. Calls of active or inactive are those of the source. Unless noted, calls come from the whole dose curve; as a rule, active = well fitted curve in the direction sought with a large enough effect in the repeat runs; inconclusive = weak or mixed curves; inactive = no such curve, though single readings can be large; an effect the other way counts as inactive or inconclusive.

Experiment [1] in a line: qHTS assay for small molecule agonists of the p53 signaling pathway (AID 651631; calls by dose curve; note: nearly all actives have a fitted effect of over 15% in size). The method in brief:
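Agonist mode screen using a stably integrated beta-lactamase gene under p53 response elements in HCT-116 cells. Compound exposure lasts 16 h at 37 °C; fluorescence intensity is measured following 2 h FRET substrate loading.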

Experiment [2] is described as follows: qHTS assay for small molecules that induce genotoxicity in human embryonic kidney cells expressing luciferase-tagged ATAD5 (AID 651632). Note: nearly all actives have a fitted effect of over 15% in size. In short, it runs like this: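 Concentration-response screen for ATAD5 upregulation in HEK293T luciferase reporter cells; 16 hr treatment at 37C, then luminescence after 30 min with Amplite at room temperature.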
The nature of experiment [3]: qHTS assay for small molecule agonists of the p53 signaling pathway - cell viability (AID 651633; calls by dose curve;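 note: p53RE-bla HCT reporter cells with a stable beta-lactamase p53 reporter; series mostly up to about 83 µM; nearly all actives have a fitted effect of over 30% in size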). The method in brief: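 Viability counter-read: CellTiter-Glo luminescence (30 min, room temperature) in the same p53RE-bla plates. These plates had been exposed to compounds for 16 h at 37 C.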
Experiment [4] can be described thus: qHTS assay for small molecules that induce genotoxicity in human embryonic kidney cells expressing luciferase-tagged ATAD5 - cell viability (AID 651634; calls by dose curve; note: nearly all actives have a fitted effect of over 25% in size; note: potency is the fitted concentration of half-maximal effect). The method in brief:
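15.5 hr compound or vehicle exposure of HEK293T cells expressing luciferase-tagged ATAD5 at 37C; live-cell protease activity is read by fluorescence after 30 min of CellTiter-Fluor.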

Experiment [5] can be described thus: qHTS assay for small molecule disruptors of the mitochondrial membrane potential - cell viability (AID 720634; calls by dose curve;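 note: human HepG2 liver cancer cells; series mostly up to about 83 µM; nearly all actives have a fitted effect of over 20% in size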). The method in brief: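 In this qHTS format, HepG2 cells plated overnight were pinned with compound, incubated 1 hr, and assayed for ATP luminescence with CellTiter-Glo after m-MPI dye addition.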
Experiment [6] is described as follows: qHTS assay for small molecule disruptors of the mitochondrial membrane potential (AID 720635). Note: potency is the fitted concentration of half-maximal effect. The method in brief: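 Mitochondrial membrane potential tracked with Mito-MPS dye, red aggregates (ex 540/em 590 nm) against green monomers (ex 490/em 535 nm). Compound treatment 1 hr at 37C, dye 30 min in HepG2.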
Experiment [7] is described as follows: qHTS assay to test for compound auto fluorescence at 590 nm (red) in HepG2 cells (AID 720674). The method in brief: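 Red autofluorescence (Ex/Em 540/590 nm, Rose Bengal sodium equivalents) was measured in HepG2 cells, 2,000 per well in MEM plus 10% FBS, plated overnight at 37 C. Readings were taken 1 hr after adding 23 nL compound or DMSO, at 37 C and 5% CO2.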

A short description of experiment [8]: qHTS assay to test for compound auto fluorescence at 535 nm (green) in HepG2 cells (AID 720675).
A short description of experiment [9]: qHTS assay to test for compound auto fluorescence at 460 nm (blue) in HEK293 cells (AID 720678). In short, it runs like this: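 HEK293, 2,000 cells/well, 10% dialyzed FBS; attach 4-5 hr 37C; pin compound or DMSO; o/n 37C/5% CO2; fluorescence 405/460 nm; triamterene-equivalent units.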
Experiment [10] is described as follows: qHTS assay to test for compound auto fluorescence at 590 nm (red) in HEK293 cells (AID 720679). In short, it runs like this: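 Intensity at 540nm excitation and 590nm emission is reported as Rose Bengal sodium-equivalent autofluorescence. Measurements followed overnight exposure (37C, 5% CO2) of HEK293 cells, 2,000 per well, to 23 nL compound.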
% is set by controls: 0 for no effect and ±100 for the full control effect.

Take `NS(=O)(=O)c1cc2c(cc1Cl)NC(CC1CCCC1)NS2(=O)=O` (configuration not stated): the compound was called inactive in [1], in [2], in experiment [3] and in [5]. For the same compound, the Potency entry in [4] and in experiment [6] was “inactive” throughout. Moreover, in [7], the fluorescence, relative to Rose Bengal was -0.14% [at 18.6 µM]. Also, the fluorescence, % of fluorescein control in [8] was -0.0768% [at 18.6 µM]. Further, in experiment [9], the fluorescence, % of triamterene is -0.024% [at 18.6 µM]. Also, the fluorescence, % of fluorescent control in [10] was -0.246% [at 18.6 µM].

In the case of `CCCO`, the outcome in experiment [1], in experiment [2], in experiment [3], in experiment [5], in [7] and in experiment [8] was inactive. Moreover, the outcome in experiment [9] and in [10] was inactive. The Potency entry in [4] and in [6] was “inactive” each time.

On to `C=C[C@@H](C)CCC=C(C)C`, for which the call in experiment [1], in experiment [2], in experiment [3], in experiment [5], in experiment [7] and in [8] was inactive. For the same compound, the result in experiment [9] and in experiment [10] was inactive. Moreover, the Potency result in experiment [4] and in [6] was “inactive” throughout.

Take `C=CCOCC(CO)(COCC=C)COCC=C`: the compound was classed as inactive in experiment [1], in experiment [2], in [3], in experiment [5], in [7] and in [8]. Besides, the result in [9] and in experiment [10] was inactive. Moreover, the Potency result in experiment [4] and in [6] was “inactive” each time.

In the case of `CCCCCCCCCCCCC`, the compound was called inactive in experiment [1], in experiment [2], in experiment [3], in [5], in experiment [7] and in experiment [8]. The result in experiment [9] and in [10] was inactive. For the same compound, the Potency result in experiment [4] and in experiment [6] was “inactive” throughout.

As for `CCC(O)C(C)(C)C` (configuration not stated), the result in [1], in experiment [2], in experiment [3], in experiment [5], in experiment [7] and in experiment [9] was inactive. Also, in experiment [10], the compound was classed as inactive. The Potency result in experiment [4] and in experiment [6] was “inactive” in each case.

Turning to `O=CN1CCOCC1`, the outcome in experiment [1], in experiment [2], in experiment [3], in experiment [5], in experiment [7] and in experiment [8] was inactive. Besides, the compound was called inactive in [9] and in [10]. Besides, the Potency result in experiment [4] was “inactive”.

For `Nc1cc(S(=O)(=O)O)ccc1S(=O)(=O)O`, the outcome in experiment [1], in experiment [2], in experiment [3], in [5], in experiment [7] and in experiment [8] was inactive. Further, the compound was classed as inactive in [9] and in experiment [10]. Moreover, in experiment [4], the Potency entry was “inactive”.

Turning to `CC(C)COC(=O)/C=C/c1ccccc1`, the call in experiment [1], in experiment [2], in [3], in experiment [5], in experiment [7] and in experiment [8] was inactive. Further, the compound was called inactive in experiment [9] and in experiment [10]. Also, the Potency entry in experiment [4] and in experiment [6] was “inactive” each time.

Take `CC1(N)CCC(C(C)(C)N)CC1` (configuration not stated): the compound was called inactive in experiment [1], in experiment [2], in experiment [3], in experiment [5], in experiment [7] and in experiment [9]. For the same compound, the compound was called inactive in experiment [10]. Besides, the Potency result in experiment [4] and in experiment [6] was “inactive” throughout.

Turning to `O=C(COCCOCCOCC(=O)Nc1c(I)cc(I)c(C(=O)O)c1I)Nc1c(I)cc(I)c(C(=O)O)c1I`, the compound was classed as inactive in experiment [1], in experiment [2], in experiment [3], in experiment [5], in experiment [7] and in [8]. For the same compound, the outcome in [9] and in [10] was inactive. Further, the Potency entry in experiment [4] and in [6] was “inactive” throughout.

On to `O=c1[nH]c(=O)c2ccccc2o1`, for which the call in [1], in [2], in experiment [3], in experiment [5], in experiment [7] and in [8] was inactive. Further, the result in [9] and in [10] was inactive. Further, the Potency result in [4] is “inactive”.

As for `C=C[Si](C)(C)O[Si](C)(C)C=C`, the compound was classed as inactive in experiment [1], in experiment [2], in experiment [3], in experiment [5], in [7] and in [8]. Also, the result in experiment [9] and in experiment [10] was inactive. Also, the Potency result in experiment [4] and in experiment [6] was “inactive” each time.

For the compound `Nc1cc(C(=O)O)ccc1Cl`, the call in [1], in experiment [2], in [3], in experiment [5], in experiment [7] and in experiment [8] was inactive. Further, the compound was called inactive in experiment [9] and in [10]. Besides, the Potency entry in experiment [4] and in experiment [6] was “inactive” in each case.

Consider `CCN1CN(CC)CN(CC)C1`, for which the call in experiment [1], in experiment [2], in [3], in experiment [5], in experiment [7] and in experiment [9] was inactive. Besides, the outcome in experiment [10] was inactive. The Potency result in experiment [4] and in [6] was “inactive” throughout.

Turning to `COc1cc([N+](=O)[O-])ccc1N`, the compound was classed as inactive in [1], in experiment [2], in experiment [3], in [5], in experiment [7] and in experiment [8]. Moreover, the compound was classed as inactive in [9] and in experiment [10]. Moreover, the Potency in experiment [4] is 54.5 µM (active). For the same compound, the Potency entry in [6] is “inactive”.

As for `CCN(CCO)c1cccc(C)c1`, the compound was called inactive in experiment [1], in experiment [2], in experiment [3], in [5], in experiment [7] and in [9]. Moreover, in [10], the compound was classed as inactive. Besides, the Potency entry in experiment [4] and in experiment [6] was “inactive” each time.

As to `CCCCCC1CCCC(=O)O1` (configuration not stated), the compound was classed as inactive in [1], in [2], in [3], in [5], in [7] and in [8]. For the same compound, the call in experiment [9] and in experiment [10] was inactive. In addition, the Potency entry in [4] and in [6] was “inactive” each time.

As to `CO[Si](CCCCl)(OC)OC`, the compound was called inactive in [1], in experiment [2], in [3], in experiment [5], in experiment [7] and in [8]. Further, the compound was classed as inactive in experiment [9] and in [10]. Further, in experiment [4], the Potency result was “inactive”. Also, the Potency in experiment [6] was 60.2 µM (active).

As for `CNC(=O)NC`, the compound was classed as inactive in [1], in experiment [2], in experiment [3], in [5], in [7] and in experiment [8]. The outcome in [9] and in experiment [10] was inactive. For the same compound, the Potency entry in [4] and in [6] was “inactive” in each case.

Turning to `CC(=O)OC(C)c1ccccc1` (configuration not stated), the call in [1], in [2], in experiment [3], in experiment [5], in experiment [7] and in experiment [8] was inactive. Moreover, the compound was classed as inactive in [9] and in experiment [10]. The Potency entry in experiment [4] and in [6] was “inactive” in each case.

As for `CCCCCCCCCCCCCCCCI`, the outcome in [1], in experiment [2], in [3] and in [5] was inactive. Besides, the Potency entry in experiment [4] and in [6] was “inactive” in each case. Moreover, in experiment [7], the fluorescence, relative to Rose Bengal is 0.0421% [at 18.6 µM]. Besides, the fluorescence, % of fluorescein control in experiment [8] is -0.0199% [at 18.6 µM]. The fluorescence, % of triamterene in experiment [9] was 0.0613% [at 18.6 µM]. The fluorescence, % of fluorescent control in experiment [10] is 0.21% [at 18.6 µM].

Regarding `FC(F)(F)/C(=N\OCC1OCCO1)c1ccc(Cl)cc1`, the compound was called inactive in experiment [1], in experiment [2], in [3], in [5], in [7] and in experiment [9]. The call in experiment [10] was inactive. Further, the Potency entry in experiment [4] and in experiment [6] was “inactive” each time.

As for `O=C(O)c1ccccc1C(=O)Nc1ccc(S(=O)(=O)Nc2nccs2)cc1`, the call in [1], in experiment [2], in experiment [3], in experiment [5], in experiment [7] and in [8] was inactive. For the same compound, the compound was classed as inactive in experiment [9] and in experiment [10]. In addition, the Potency result in experiment [4] and in experiment [6] was “inactive” throughout.
